How the values were obtained:
Assay in all cases: log2 ratio of Biotin-Ahx-Ub-VS probe labelling (fragment/DMSO); higher = less target engagement (more negative = stronger competition), active = hit call of the paper (q ≤ 0.05, log2 ratio ≤ -1)
Details in all cases: compound concentration: 200 uM; treatment time: 3 h
[1] = molecular target: UniProt O00507
In short: (§1)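 Labelled DUBs were enriched with NeutrAvidin, digested with LysC and trypsin, and run by diaPASEF LC-MS/MS. The labelling used Biotin-Ahx-Ub-VS at 0.5 µM final for 1 h on HEK293T lysate (495 µg per sample) previously treated in triplicate with fragment at 200 µM or vehicle for 3 h. Values are average log2 fragment/vehicle ratios by unpaired t-test on global-median-normalised Spectronaut quantities of proteins with ≥2 unique peptides.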

[2] = molecular target: UniProt P51784
In short: as §1

[3] = molecular target: T1, UniProt Q5T2D3
T1 sequence (whole entry): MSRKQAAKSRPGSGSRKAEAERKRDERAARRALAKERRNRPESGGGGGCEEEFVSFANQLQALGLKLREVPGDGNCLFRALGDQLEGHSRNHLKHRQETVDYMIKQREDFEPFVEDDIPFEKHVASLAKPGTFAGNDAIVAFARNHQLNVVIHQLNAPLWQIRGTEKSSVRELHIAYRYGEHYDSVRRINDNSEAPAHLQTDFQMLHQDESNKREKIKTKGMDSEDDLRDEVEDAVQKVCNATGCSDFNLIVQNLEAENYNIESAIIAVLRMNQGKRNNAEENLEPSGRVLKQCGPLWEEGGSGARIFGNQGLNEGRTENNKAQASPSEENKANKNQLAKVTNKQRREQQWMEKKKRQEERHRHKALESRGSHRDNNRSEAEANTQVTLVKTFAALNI
In short: as §1

[4] = molecular target: T2, UniProt Q8TE49
T2 sequence (whole entry): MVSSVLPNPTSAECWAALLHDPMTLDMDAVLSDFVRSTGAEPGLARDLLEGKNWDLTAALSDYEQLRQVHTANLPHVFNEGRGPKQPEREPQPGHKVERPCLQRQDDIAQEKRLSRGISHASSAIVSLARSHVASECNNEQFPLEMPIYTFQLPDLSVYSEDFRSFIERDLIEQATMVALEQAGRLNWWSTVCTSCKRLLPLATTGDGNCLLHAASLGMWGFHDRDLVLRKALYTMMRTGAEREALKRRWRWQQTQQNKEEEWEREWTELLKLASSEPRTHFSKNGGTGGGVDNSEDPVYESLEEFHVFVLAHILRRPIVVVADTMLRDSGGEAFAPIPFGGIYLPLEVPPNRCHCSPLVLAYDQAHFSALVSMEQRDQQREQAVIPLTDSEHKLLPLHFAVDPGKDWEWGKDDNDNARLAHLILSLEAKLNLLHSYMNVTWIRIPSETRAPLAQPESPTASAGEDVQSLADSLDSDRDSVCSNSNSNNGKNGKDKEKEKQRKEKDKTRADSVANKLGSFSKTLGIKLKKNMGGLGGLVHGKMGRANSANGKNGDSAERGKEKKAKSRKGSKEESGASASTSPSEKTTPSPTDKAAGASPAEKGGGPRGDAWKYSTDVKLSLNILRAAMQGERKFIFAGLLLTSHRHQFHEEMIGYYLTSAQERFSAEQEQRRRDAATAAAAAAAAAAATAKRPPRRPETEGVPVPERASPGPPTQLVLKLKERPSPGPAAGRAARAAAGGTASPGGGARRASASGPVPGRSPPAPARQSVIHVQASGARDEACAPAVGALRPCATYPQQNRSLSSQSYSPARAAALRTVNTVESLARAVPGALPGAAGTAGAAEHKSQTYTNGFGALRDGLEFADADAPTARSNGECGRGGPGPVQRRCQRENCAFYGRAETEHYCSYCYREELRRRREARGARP
In short: as §1

[5] = molecular target: T3, UniProt Q9P2H5
T3 sequence (whole entry): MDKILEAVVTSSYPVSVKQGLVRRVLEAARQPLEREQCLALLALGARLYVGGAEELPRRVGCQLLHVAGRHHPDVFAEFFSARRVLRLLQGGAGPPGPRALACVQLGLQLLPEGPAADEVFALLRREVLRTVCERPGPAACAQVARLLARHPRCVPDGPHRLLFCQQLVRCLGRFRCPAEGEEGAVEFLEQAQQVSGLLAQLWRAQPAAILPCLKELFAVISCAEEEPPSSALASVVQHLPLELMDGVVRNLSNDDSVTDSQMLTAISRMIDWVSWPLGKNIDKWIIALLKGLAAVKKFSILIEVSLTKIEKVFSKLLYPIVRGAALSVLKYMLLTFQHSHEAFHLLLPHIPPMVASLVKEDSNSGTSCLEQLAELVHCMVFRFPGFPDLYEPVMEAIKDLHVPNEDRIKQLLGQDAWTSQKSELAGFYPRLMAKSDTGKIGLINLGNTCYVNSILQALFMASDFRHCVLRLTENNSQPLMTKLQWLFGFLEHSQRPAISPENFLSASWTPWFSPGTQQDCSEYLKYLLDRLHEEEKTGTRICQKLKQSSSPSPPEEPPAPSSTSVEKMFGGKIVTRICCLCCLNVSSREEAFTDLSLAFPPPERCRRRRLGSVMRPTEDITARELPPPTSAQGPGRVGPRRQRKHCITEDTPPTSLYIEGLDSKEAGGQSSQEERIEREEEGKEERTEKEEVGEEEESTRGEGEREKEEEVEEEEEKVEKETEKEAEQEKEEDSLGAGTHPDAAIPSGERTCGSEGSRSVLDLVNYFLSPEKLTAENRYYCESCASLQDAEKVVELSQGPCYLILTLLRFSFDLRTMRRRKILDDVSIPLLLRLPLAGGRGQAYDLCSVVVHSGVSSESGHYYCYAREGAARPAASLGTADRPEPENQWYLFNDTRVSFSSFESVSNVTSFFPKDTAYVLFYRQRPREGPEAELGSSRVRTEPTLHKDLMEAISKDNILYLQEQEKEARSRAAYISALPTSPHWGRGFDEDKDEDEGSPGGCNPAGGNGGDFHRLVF
In short: as §1

[6] = molecular target: T4, UniProt Q9UGI0
T4 sequence (whole entry): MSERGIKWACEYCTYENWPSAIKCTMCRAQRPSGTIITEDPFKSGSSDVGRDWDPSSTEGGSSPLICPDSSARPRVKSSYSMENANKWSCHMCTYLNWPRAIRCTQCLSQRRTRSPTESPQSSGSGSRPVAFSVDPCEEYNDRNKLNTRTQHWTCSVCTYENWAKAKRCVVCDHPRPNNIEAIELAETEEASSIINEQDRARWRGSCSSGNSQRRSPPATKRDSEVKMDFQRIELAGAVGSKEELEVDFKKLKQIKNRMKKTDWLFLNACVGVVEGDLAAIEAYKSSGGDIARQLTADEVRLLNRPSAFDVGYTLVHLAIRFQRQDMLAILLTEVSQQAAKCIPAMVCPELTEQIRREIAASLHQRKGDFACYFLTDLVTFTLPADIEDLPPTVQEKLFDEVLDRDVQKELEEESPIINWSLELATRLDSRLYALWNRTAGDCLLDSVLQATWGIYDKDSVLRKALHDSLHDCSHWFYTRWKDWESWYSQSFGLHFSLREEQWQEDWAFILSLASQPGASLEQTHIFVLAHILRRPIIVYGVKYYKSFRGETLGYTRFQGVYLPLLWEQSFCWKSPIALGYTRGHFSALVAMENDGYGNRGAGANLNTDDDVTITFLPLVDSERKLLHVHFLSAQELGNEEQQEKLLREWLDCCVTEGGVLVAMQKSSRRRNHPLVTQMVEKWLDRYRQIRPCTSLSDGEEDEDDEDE
In short: as §1

[7] = molecular target: T5, YOD1 (UniProt Q5VVQ6)
T5 sequence (whole entry): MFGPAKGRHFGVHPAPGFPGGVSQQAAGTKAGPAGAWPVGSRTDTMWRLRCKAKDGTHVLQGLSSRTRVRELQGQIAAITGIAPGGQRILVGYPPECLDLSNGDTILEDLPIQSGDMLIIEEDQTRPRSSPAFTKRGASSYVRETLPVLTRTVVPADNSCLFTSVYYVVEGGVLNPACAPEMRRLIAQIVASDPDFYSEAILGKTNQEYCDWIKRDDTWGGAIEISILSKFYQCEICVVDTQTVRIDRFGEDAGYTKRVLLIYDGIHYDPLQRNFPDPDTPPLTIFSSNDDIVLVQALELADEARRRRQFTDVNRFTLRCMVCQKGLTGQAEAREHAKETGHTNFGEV
In short: as §1

Measured: log2 ratio of Biotin-Ahx-Ub-VS probe labelling

Chain of UniProt P51784 (P51784 whole entry): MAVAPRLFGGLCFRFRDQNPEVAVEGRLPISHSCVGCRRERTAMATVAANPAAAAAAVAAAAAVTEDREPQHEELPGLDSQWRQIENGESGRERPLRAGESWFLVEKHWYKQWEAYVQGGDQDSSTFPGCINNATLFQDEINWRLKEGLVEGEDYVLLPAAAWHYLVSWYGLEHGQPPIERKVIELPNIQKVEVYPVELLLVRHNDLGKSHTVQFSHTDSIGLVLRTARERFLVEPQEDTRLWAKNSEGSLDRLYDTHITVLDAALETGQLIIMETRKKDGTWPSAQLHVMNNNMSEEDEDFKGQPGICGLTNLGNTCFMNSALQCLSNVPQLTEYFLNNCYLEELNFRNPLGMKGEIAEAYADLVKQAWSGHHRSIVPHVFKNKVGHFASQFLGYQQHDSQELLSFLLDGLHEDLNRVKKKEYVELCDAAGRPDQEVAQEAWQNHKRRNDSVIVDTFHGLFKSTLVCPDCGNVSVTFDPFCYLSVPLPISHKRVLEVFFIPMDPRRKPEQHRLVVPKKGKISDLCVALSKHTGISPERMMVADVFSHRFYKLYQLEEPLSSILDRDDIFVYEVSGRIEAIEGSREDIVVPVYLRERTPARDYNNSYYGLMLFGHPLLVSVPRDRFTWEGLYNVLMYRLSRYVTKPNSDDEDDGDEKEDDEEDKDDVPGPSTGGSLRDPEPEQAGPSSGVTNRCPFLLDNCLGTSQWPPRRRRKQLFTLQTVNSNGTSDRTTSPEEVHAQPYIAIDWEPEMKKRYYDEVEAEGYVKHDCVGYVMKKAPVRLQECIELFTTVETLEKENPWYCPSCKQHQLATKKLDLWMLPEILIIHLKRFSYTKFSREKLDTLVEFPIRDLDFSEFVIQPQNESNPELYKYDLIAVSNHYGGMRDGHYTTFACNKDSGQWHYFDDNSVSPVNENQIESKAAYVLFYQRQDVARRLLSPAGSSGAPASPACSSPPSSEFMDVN
Chain of UniProt O00507 (O00507 whole entry, the tested form may be a part): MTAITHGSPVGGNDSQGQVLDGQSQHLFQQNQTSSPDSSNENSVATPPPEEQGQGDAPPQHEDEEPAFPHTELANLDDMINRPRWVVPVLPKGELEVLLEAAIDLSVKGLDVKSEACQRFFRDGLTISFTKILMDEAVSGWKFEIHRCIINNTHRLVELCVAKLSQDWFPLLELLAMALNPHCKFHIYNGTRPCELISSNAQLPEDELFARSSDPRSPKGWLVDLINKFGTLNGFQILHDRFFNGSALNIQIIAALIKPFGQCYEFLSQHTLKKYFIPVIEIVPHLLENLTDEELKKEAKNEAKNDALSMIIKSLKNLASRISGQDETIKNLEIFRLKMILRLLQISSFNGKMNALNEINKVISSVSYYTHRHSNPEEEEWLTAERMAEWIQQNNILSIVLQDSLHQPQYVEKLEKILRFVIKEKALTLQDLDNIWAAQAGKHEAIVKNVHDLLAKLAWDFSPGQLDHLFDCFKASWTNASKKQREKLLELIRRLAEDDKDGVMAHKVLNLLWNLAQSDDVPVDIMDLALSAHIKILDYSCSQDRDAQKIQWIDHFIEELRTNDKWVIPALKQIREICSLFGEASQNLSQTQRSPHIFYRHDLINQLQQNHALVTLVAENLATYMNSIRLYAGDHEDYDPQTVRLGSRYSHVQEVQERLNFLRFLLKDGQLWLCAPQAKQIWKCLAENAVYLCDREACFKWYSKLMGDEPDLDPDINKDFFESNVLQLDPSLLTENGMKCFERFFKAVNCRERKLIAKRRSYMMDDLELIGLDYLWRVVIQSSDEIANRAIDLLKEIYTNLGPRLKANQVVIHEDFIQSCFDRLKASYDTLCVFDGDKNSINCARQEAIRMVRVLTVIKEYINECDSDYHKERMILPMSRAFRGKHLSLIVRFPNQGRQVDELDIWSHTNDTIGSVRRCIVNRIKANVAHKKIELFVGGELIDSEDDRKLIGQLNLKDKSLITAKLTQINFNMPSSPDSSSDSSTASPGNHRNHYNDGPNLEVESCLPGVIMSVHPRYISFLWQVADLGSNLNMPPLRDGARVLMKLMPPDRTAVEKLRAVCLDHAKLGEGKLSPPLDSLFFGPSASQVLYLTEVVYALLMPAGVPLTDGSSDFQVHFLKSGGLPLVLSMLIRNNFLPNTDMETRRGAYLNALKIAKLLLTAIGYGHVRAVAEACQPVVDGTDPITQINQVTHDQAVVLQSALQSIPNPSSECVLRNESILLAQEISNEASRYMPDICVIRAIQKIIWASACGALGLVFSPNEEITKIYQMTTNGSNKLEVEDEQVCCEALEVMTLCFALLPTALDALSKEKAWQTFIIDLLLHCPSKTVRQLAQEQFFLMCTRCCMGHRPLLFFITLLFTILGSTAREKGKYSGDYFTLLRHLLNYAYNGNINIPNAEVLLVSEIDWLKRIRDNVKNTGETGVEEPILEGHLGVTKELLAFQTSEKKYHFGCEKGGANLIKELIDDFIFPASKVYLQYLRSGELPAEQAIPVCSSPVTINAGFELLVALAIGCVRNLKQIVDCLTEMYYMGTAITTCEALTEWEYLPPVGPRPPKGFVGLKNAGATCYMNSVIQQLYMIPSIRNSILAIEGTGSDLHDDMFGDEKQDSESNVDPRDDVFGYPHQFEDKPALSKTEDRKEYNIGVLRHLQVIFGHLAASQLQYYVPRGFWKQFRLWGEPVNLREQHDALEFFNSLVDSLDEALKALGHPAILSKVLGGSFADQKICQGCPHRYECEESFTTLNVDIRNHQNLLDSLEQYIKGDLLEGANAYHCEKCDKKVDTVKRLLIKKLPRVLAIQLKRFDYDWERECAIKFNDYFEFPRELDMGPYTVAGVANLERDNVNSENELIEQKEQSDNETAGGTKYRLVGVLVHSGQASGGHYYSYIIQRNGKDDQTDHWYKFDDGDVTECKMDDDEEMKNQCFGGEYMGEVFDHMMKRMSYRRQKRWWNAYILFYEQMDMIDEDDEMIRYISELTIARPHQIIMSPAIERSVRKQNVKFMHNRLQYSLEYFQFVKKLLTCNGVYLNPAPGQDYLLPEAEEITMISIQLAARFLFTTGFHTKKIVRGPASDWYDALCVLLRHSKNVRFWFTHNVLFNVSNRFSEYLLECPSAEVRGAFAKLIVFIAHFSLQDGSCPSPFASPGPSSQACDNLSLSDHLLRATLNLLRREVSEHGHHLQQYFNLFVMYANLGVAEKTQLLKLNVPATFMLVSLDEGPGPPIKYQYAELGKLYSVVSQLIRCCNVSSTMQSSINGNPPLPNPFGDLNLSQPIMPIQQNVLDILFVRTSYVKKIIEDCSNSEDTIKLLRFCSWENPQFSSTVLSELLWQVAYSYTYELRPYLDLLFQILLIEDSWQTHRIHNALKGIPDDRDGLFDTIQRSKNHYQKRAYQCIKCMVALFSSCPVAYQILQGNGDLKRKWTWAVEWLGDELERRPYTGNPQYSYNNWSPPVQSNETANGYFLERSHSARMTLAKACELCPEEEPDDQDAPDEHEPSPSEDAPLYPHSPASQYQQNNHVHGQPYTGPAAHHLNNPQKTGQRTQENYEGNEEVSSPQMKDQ

O=C(CCl)NC1CCCCNC1=O (stereo not given)
inactive: [1] -0.323 | [2] -0.117 | [3] -0.329 | [4] -0.574 | [5] -0.277 | [6] -0.309 | [7] -0.218

O=C(CCl)N[C@H]1CCS(=O)(=O)c2ccccc21
inactive: [1] -0.141 | [2] -0.134 | [3] -0.0599 | [4] -0.609 | [5] -0.0511 | [6] -0.158 | [7] 0.0852

O=C(CCl)Nc1ccccc1C(F)(F)F
inactive: [1] -0.463 | [2] -0.127 | [3] -0.319 | [4] -0.411 | [5] 0.0663 | [6] -0.466 | [7] -0.621

COc1ccccc1C(C)NC(=O)CCl (stereo not given)
inactive: [1] -0.445 | [2] -0.212 | [3] -0.15 | [4] -0.696 | [5] -0.277 | [6] -0.788 | [7] -0.23

O=C(CCl)NCCc1ccc(F)cc1
inactive: [1] -0.114 | [2] 0.00457 | [3] 0.0738 | [4] -0.0633 | [5] 0.297 | [6] -0.491 | [7] 0.0794
